Dicer processing: inhibitors of Dicer pre-microRNA processing, primary screen, biochemical, cat-ELCCA, chemiluminescence | Endoribonuclease Dicer (Homo sapiens), Q9UPY3 | cat-ELCCA pre-miR-21 Dicer processing; stronger effect = higher value | z-score at 25 µM | hit rate 6% among 47,000; in the data active = z-score above about 3, passing the limit was not always enough;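 note: higher signal means more uncleaved substrate so more Dicer inhibition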
Of the large screens only hits and unclear results are named; the others gave an inactive call. This is one part of a sample in which hits are shown more often than they occur.

Cc1ccc(S(=O)(=O)c2nc(-c3cccs3)oc2NCc2ccccc2)cc1	none
Cc1ccc(-c2nnc(SCC(=O)O)o2)cc1	none
O=C(O)c1cccc2cccc(-c3cccc4cccc(C(=O)O)c34)c12	none
N#Cc1cc2c(nc1SCC(=O)Nc1ccc(F)cc1)CCC2	none
O=C(CN1C(=O)/C(=C\c2ccc(OCc3ccccc3)cc2)N=C1c1ccccc1)c1cccs1	none
COc1ccc(NC(=O)Nc2nnc(-c3ccncc3)s2)cc1	Dicer processing 4.2
Oc1c(C(Nc2ccccn2)c2ccccc2Cl)ccc2cccnc12 (centres undefined)	Dicer processing 3.9
CC1CC(=O)N(Cc2ccc(Cl)cc2)C(=O)C1	Dicer processing 4.7
CC1(C)Cc2c(C#N)c(SCc3ccccc3)nc(N3CCOCC3)c2CO1	none
Cc1ccc2nc(CCCC(=O)O)[nH]c2c1	Dicer processing 3.6
O=C1CC(c2ccccc2)CC(O)=C1C=Nc1ccc(Cl)cc1 (centres undefined)	Dicer processing 3
COc1ccc(/C=N/NC(=O)N/N=C/c2ccc(OC)c(Br)c2)cc1Br	none
Cc1ccccc1C1C2=C(Nc3c1c(=O)[nH]c(=O)n3C)c1ccccc1C2=O (centres undefined)	none
COc1cccc(NC(=O)NCCN2CCN=C2C)c1	none
Nc1nc(N2CCOCC2)ncc1S(=O)(=O)c1ccc(Cl)cc1	Dicer processing 3.9
O=C(CSc1nc2ccccc2nc1N1CCOCC1)Nc1ccccc1F	none
O=C(C1CCCCC1)N(Cc1ccc(Br)cc1)c1ccc(F)cc1	none
COc1ccc(C2OC(c3ccc(Br)cc3)=NN2C(C)=O)cc1 (centres undefined)	none
COc1ccc(O)c(C2=Nc3ccccc3N=C(c3ccco3)C2)c1	none
CCN(/C=C/c1nnnn1-c1ccc(C)cc1)CC	none
CCOC(=O)/C(C#N)=C/c1ccccc1	none
CCc1ccc2oc3nc(N)c(C#N)cc3c(=O)c2c1	none
CCOC(=O)Nc1ccc2c(c1)N(C(=O)NC)c1ccccc1CC2	Dicer processing 3.5
COc1ccccc1C1C(C(=O)OCC2CCCO2)=C(C)NC2=C1C(=O)CC(C)(C)C2 (centres undefined)	none
O=C(NCCO)C(=O)NCc1ccccn1	none
COC(=O)c1c(NC(=O)COc2ccccc2Br)sc2c1CCCC2	none
COC(=O)C1=C(C)NC2=C(C(=O)CC(c3ccc(OC)cc3)C2)C1c1ccc(OC)c(OC)c1 (centres undefined)	none
CN(C(=O)CSc1cc(Cl)ccc1Cl)c1ccc(F)cc1F	none
Cc1ccc(S(=O)(=O)NCCCN(C)C)cc1	none
Oc1ccc2ccccc2c1N=Nc1ccccc1F	none
Cc1nnc(NC(=O)CCC(=O)O)s1	none
O=C1C(=O)N(CCN2CCOCC2)C(c2cccs2)/C1=C(\O)c1ccc(F)cc1 (centres undefined)	none
Clc1ccc(OCc2noc(-c3ccoc3)n2)c(Cl)c1	none
N#Cc1c(-c2ccccc2)c2c([nH]c1=O)-c1ccccc1CC2	none
Nc1nc(Nc2ccccc2)nc(NCc2ccccc2)c1[N+](=O)[O-]	none
Cc1ccc(C)n1-c1ccc(N)cc1	none
Cc1nc2ncccn2c1-c1csc(Nc2ccc(O)cc2)n1	none
COc1ccc(S(=O)(=O)NNc2c(Cl)cc(Cl)cc2Cl)cc1OC	none
COc1nc(NCC(C)C)nc(Oc2ccc(=O)[nH]n2)n1	none
CN(C)c1ccc(NC(=O)c2ncn[nH]2)cc1	none
N/C(=N\OC(=O)CCn1cccc(C(F)(F)F)c1=O)c1cccc(Cl)c1	none
CC1CCc2c(sc3[nH]c(=S)n(-c4ccccc4)c(=O)c23)C1 (centres undefined)	none
CCNC(=O)N1c2cc(C)ccc2C(C)=CC1(C)C	none
Cc1cccc(N=Nc2c(O)ccc3ccccc23)c1	none
COc1cccc(CN2CCN(Cc3ccccc3Br)CC2)c1OC	none
COc1ccc(-c2nnc(-c3ccc(C)cc3)o2)cc1OC	none
CC1CCc2c(sc3nnn(CC(=O)NC4CCCCC4)c(=O)c23)C1 (centres undefined)	none
CCN(CC)c1ccc(C(Nc2ccccn2)c2ccc3cccnc3c2O)cc1 (centres undefined)	none
O=C(Nc1ccc(OC(F)(F)F)cc1)N1CCN(c2ccc([N+](=O)[O-])cn2)CC1	none
COc1ccc(C(C)C)cc1S(=O)(=O)Nc1ccc(Cl)cn1	none
FC(F)(F)c1cc(Oc2ccccc2)ncc1-c1ncc(-c2ccc(Cl)cc2)o1	none
O=C(OCCN1CCCCC1)c1cccs1	Dicer processing 3.7
C=CCOc1ccc(C2c3c(oc4ccccc4c3=O)C(=O)N2c2nnc(C)s2)cc1 (centres undefined)	none
COc1ccc([N+](=O)[O-])c(OC)c1C(=O)Nc1ccccc1C(=O)NCC1CC1	none
COc1ccc(C(C)=O)cc1COn1c(-c2ccccc2)nc2ccccc2c1=O	none
Cc1cc(=O)[nH]c(NCc2ccccc2)n1	none
CCOC(=O)c1c[nH]c2c(OC)cccc2c1=O	none
CCOC(=O)C(C)c1nc2ccccc2[nH]c1=O (centres undefined)	none
Cc1ccc2nc(Nc3nc(C)c4ccccc4n3)[nH]c(=O)c2c1	none
O=C1CCCc2nc3c(cc21)C(=O)CCC3	Dicer processing 4
CCN(C(=O)c1ccccc1)c1cccc2ccccc12	none
Oc1ccc(-c2csc(Nc3ccccn3)n2)cc1	none
O=C(O)c1cc(-c2ccccc2Br)nc2cc(C(F)(F)F)cc(C(F)(F)F)c12	none
FC(F)(F)c1cccc(NC(=S)Nc2ccccc2C(F)(F)F)c1	none
Clc1ccccc1CSc1nnc2n1CCCN2	none
Cc1cc(OCc2nc(-c3ccc(-n4cccc4)cc3)no2)cc(C)c1Cl	none
CC(=O)N1N=C(c2c(-c3ccccc3)c3cc(Cl)ccc3[nH]c2=O)CC1c1ccco1 (centres undefined)	none
CC1CCN(C(=O)c2cc3n(n2)C(C(F)(F)F)CC(c2ccc(Br)cc2)N3)CC1 (centres undefined)	Dicer processing 5.4
COc1ccc(OC)c(C2Nc3ccc(C)cc3-c3cc(C)nn32)c1 (centres undefined)	none
CNC(=S)N(C)NC(=S)NCc1cccs1	none
C=CCOc1ccc(C2C3=C(CC(C)(C)CC3=O)N(C)C3=C2C(=O)CC(C)(C)C3)cc1	none
CCOc1ccc(Oc2nc(NCC(C)C)nc(N3CCOCC3)n2)nn1	Dicer processing 5.8
Cn1c(=O)c(/C=C/c2ccccc2)nc2ccccc21	none
COc1ccccc1N1CC(C)(C)C(=O)NC1=S	Dicer processing 6.2
O=S(=O)(c1ccccc1)n1nc(-c2ccccc2)nc1NCc1ccc(F)cc1	none
Cc1ccc(-c2csc3ncnc(NCc4ccco4)c23)cc1	none
Clc1cc(Cl)c(N/N=C2\CCCc3occc32)c(Cl)c1	none
CC(C)C1Oc2ccc(Cl)cc2C2CC(c3ccccc3O)=NN21 (centres undefined)	none
COc1ccc(-c2noc(CSc3nc(N)c(-c4ccccc4)c(=O)[nH]3)n2)cc1	Dicer processing 3.9
COc1ccccc1Nc1nc(N)nc(CN2CCN(C)CC2)n1	none
O=C(c1cc2n(n1)C(C(F)(F)F)CC(c1ccco1)N2)N1CCN(c2ccccn2)CC1 (centres undefined)	none
CCSC1=C(C#N)C(=O)NC(c2ccc(OC)c(OC)c2)S1 (centres undefined)	none
O=C1CC(c2ccco2)CC2=C1C(c1cccnc1)n1c(nc3ccccc31)N2 (centres undefined)	none
